Screens (PubChem)
aSyn yeast inh = qHTS of alpha-syn Inhibitors; Yeast expressing alpha-synuclein, growth rescue, BacTiter-Glo, 24 h; Potency, µM (highest dose often 46.1 µM), for inactives: at the top dose growth rescue (activation), actives largely listed as activators; hit rate 0.14% among 370,000; AID 652106, 2013; note: % of control where 0% means no effect; nearly all actives have a fitted effect of over 65% in size
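Readout is rescue of growth in alpha-synuclein-expressing yeast, so inhibitors of toxicity appear as activators. Growth after 24 hr at 30 deg C in galactose medium is quantified by luminescence.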
Mito fusion act = qHTS Assay for Small Molecule Inhibitors of Mitochondrial Division or Activators of Mitochondrial Fusion. Potency, µM (series often up to 46.1 µM), inactives show at the highest dose growth rescue (activation), most hits filed as activators. AID 485298, 2010. hit rate 0.23% among 320,000. S. cerevisiae fusion-defective mutant growth rescue, CellTiterGlo 48 h; note: % of control where 0% means no effect; nearly all actives have a fitted effect of over 45% in size
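Yeast fusion mutant, YPEG (non-fermentable carbon), compound, 48 h at 37C non-permissive; CellTiterGlo added, 10 min RT, luminescence read. Rescued growth = division inhibition.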
FUS yeast rescue = qHTS for Suppressors of FUS Proteinopathy: Primary screen using FUS-linked yeast assay; AID 1347120, 2019; hit rate 0.24% among 390,000; S. cerevisiae FUS-expressing, growth rescue, OD600, 24 h; Potency, µM (highest dose often 76.6 µM), usual class: activators;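 note: plate controls were DMSO vehicle for no effect and reference control for full effect; nearly all actives have a fitted effect of over 55% in size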
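Steps: raffinose overnight preculture; dilution to OD 0.005 in 2% galactose minimal medium; compound addition (concentration series); 24hr at 30C, 99% humidity; absorbance read at 600 nm.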
TDP-43 yeast inh = qHTS of TDP-43 Inhibitors; TDP-43 expressing yeast growth rescue, BacTiter-Glo, 24 h; hit rate 1.8% among 410,000; AID 652104, 2013; Potency, µM (highest dose often 46.1 µM), for inactives: at the top dose growth rescue (activation), hits mostly activators; note: % of control where 0% means no effect; nearly all actives have a fitted effect of over 50% in size
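Yeast cells expressing TDP-43 under galactose induction are exposed to compounds for 24 hr at 30 deg C. BacTiter-Glo luminescence measures growth, so protective compounds score as activators.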
ERG Ets-DNA blk = qHTS for Small Molecule Inhibitors of the ERG Ets/DNA interaction | Transcriptional regulator ERG (Homo sapiens), P11308 | fluorescence polarization, His-ERG Ets domain / labelled DNA | Potency, µM (series often up to 76.9 µM), without a hit: top-dose FP activity, negative = inhibition, most hits filed as inhibitors | hit rate 0.028% among 370,000 | AID 624246, 2012; active = well fitted inhibition curve with a large enough effect in the polarisation, with a control signal flat; inconclusive = small, poorly fitted or top-dose-only effect, or effect the other way, or a change in a side signal; inactive = no such curve, though single readings can be large or run the other way; the % refers to the polarisation;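 note: polarization taken with two DNA probes labelled with fluorescein and Texas red; % of control where 0% means no effect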
Target sequence (P11308 whole entry, looked up, the tested form may be a part): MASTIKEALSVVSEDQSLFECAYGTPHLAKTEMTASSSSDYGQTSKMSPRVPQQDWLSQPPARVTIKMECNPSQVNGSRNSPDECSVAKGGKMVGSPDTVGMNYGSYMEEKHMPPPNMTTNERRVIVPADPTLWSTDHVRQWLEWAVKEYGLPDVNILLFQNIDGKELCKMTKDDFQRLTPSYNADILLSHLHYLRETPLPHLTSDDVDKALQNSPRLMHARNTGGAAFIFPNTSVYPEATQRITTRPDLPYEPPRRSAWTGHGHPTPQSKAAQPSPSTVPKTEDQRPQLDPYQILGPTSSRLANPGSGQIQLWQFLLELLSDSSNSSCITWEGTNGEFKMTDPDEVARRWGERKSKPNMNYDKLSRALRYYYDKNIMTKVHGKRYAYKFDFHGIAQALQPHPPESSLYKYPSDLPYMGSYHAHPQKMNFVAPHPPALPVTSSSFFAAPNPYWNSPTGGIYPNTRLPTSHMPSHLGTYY
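His-tagged ERG Ets domain (1 uM in the protein solution; 300mM KCl, 50mM Tris-HCl, 1mM EDTA, 1mM DTT, pH 7.5) received compound, then a probe mix of 5 nM fluorescein-DNA and 100nM Texas-615-DNA. Fluorescence polarization was read for both dyes.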
Abeta rescue = qHTS for compounds that reverse cellular toxicity of Amyloid beta (A-beta) peptide in yeast: Primary Screen; yeast expressing A-beta42, growth rescue, OD600, 48 h; response scale: 0% DMSO, 100% iron-clioquinol control; Potency, µM (doses to about 46.1 µM), hits mostly activators; hit rate 0.063% among 410,000; AID 1347071, 2019; note: nearly all actives have a fitted effect of over 55% in size
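Yeast A-beta toxicity model in growth medium with pinned compounds, 48 h at 30 C; growth read as absorbance at 600 nm. Normalized to FeCl3/clioquinol equimolar mix (positive) and DMSO (negative).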
An asterisk follows results filed as active; i = inactive; ? = inconclusive; . = no result given; [ ] = another dose, or the depositor's remark. Hits are enriched below; roughly 2.2% of the tested compounds scored in any of these assays. Unless noted, calls come from the whole dose curve; as a rule, active = well fitted curve in the direction sought with a large enough effect; inconclusive = small, poorly fitted or top-dose-only effect, or another doubt; inactive = no such curve, though single readings can be large; an effect the other way counts as inactive or inconclusive. Potency is the fitted concentration of half-maximal effect.

SMILES	aSyn yeast inh	Mito fusion act	FUS yeast rescue	TDP-43 yeast inh	ERG Ets-DNA blk	Abeta rescue
CCCCCOC(=O)Cc1c(O)c2ccccc2n(C)c1=O	13%	1%	i	11µM*	-14%	i
CC12CCC(C(=O)N(CSC(=S)N/N=C\c3ccccc3O)C1=O)C2(C)C (configuration not stated)	?	-13%	i	25µM*	4%	?
CCSc1nc(-c2ccc(OC)cc2)ccc1C#N	1%	6%	i	16µM*	4%	i
Nc1cc([N+](=O)[O-])ccc1Nc1ccccc1	8%	-3%	i	14µM*	1%	i
Cc1ccc(C)c(NC(=O)CCS(=O)(=O)c2cccc3nsnc23)c1	.	.	i	-2%	1%	i
Cc1cc2nc[nH]c(=O)n2n1	-3%	.	i	10%	.	i
COc1ccc([C@H]2CC(=O)C=C(c3cccc(Cl)c3)C2)cc1	0%	?	i	18µM*	-5%	i
CN(C)c1ccc(CNC(=O)CN2C(=O)CSc3ccc(S(=O)(=O)N4CCCC4)cc32)cc1	.	.	i	10%	0%	i
Nc1ccc(C#Cc2ccc3c(=O)c4ccccc4oc3c2)cc1	-1%	0%	i	35µM*	-3%	i
O=S(=O)(NCCc1csc(-c2cccnc2)n1)c1ccc(Cl)s1	-2%	22%	i	14µM*	0%	11µM*
CCCCn1nnnc1NCc1ccc(N2CCCC2)cc1	-3%	-5%	28µM*	-1%	-4%	i
CCCCNC(=O)C1CCC(Cn2c(=O)c3sccc3n(Cc3ccccc3)c2=O)CC1 (configuration not stated)	.	.	i	16%	-1%	i
c1ccc(N2CCN(c3ncnc4sc5c(c34)CCC5)CC2)cc1	-7%	?	i	5%	12%	i
OC(c1ccc(F)cc1)c1nc(-c2ccc(F)c(Cl)c2)cs1 (configuration not stated)	-59%	.	i	-86%	.	i
CCCNC(=O)c1ccc(COc2cccc3ccccc23)o1	-8%	27%	i	18µM*	-7%	i
COc1cc2cc(CCCOC(=O)c3ccc(Br)cc3)oc(=O)c2cc1OC	-5%	1%	i	13%	-15%	i
O=C(Nc1ccc(Br)c(C(F)(F)F)c1)c1ccccc1	-26%	22µM*	.	8.9µM*	-1%	i
CCCSc1ncc(Cl)c(C(=O)Nc2c(C(=O)Nc3ccc(C)cc3)oc3ccccc23)n1	.	.	i	?	-7%	i
CC1CN(S(=O)(=O)c2cccc(-c3cn4ccccc4n3)c2)CC(C)O1 (configuration not stated)	-5%	2.8µM*	i	-19%	.	i
CCCNC(=O)c1cc2c3ccccc3n(C)c2s1	0%	?	i	14µM*	-7%	i
Clc1ccc(C2=Nn3c(nnc3-c3n[nH]c4c3CCC4)SC2)cc1	-4%	13%	i	-12%	-2%	i
COc1ccc(-c2c3c(=O)n(C)c(=O)n(C)c3c3c(-c4cccc(C)c4)nc4ccccc4n23)cc1	.	.	i	16µM*	1%	i
c1nc(N2CCC3(CC2)OCCO3)c2c3c(sc2n1)CCCC3	6%	2%	i	22µM*	0%	i
CCc1cc(=O)oc2cc(C)c(CN3CCCC(C)C3)c(O)c12 (configuration not stated)	12%	4%	7.1µM*	-26%	3%	i
C[C@H]1[C@@H](NCc2cccs2)CC[C@@]23CCCN2C(=O)CCC[C@@H]13	.	.	i	.	.	.
SMILES	aSyn yeast inh	Mito fusion act	FUS yeast rescue	TDP-43 yeast inh	ERG Ets-DNA blk	Abeta rescue
O=S(=O)(c1ccc2ncccc2c1)N1CCN(c2nc(-c3cccs3)nc3ccccc23)CC1	-2%	.	.	.	.	.
Cc1onc(-c2ccccc2Cl)c1C(=O)NCC1CCCO1 (configuration not stated)	-5%	5%	i	-13%	.	i
COC(=O)c1cccc2c1-c1ccccc1/C2=N\NC(N)=O	18%	10%	i	-2%	-2%	i
O=C(Nc1c(-c2ccc(C(F)(F)F)cc2)nc2ncccn12)c1ccc(F)cc1	.	.	i	.	.	.
CC(=O)c1cccc(NC(=O)CN2C(=O)CC(c3ccc(C)cc3C)=Nc3ccccc32)c1	.	.	i	2%	0%	i
CC(=O)c1ccc(Sc2ccccc2)c([N+](=O)[O-])c1	1%	?	i	11µM*	-2%	i
Cc1c(C(=O)c2ccc3c(c2)OCO3)ccc2c1OCO2	5%	.	.	18µM*	0%	i
CCOc1cccc(C(=O)Nc2nc3c(s2)CC(C(C)(C)C)CC3)c1 (configuration not stated)	.	.	i	-1%	-3%	i
Brc1ccc(CSc2ncnc3nc[nH]c23)cc1	-12%	13µM*	i	?	11%	i
COc1ccccc1NC(=S)NCCSc1ccc(Cl)cc1	-8%	21%	.	0%	-3%	i
COc1cc(CNc2ccc(O)cc2)cc(Br)c1OCc1ccccc1	0%	-7%	i	?	40µM*	i
Cc1ccc2[nH]c(-c3cccc(F)c3)cc(=O)c2c1	7%	-2%	i	19%	14%	i
CCCCCCCCN1C(=O)[C@H](CC(=O)NCc2ccc(OC)c(OC)c2)C[C@@]2(C(=O)OCC)CCC=C12	-5%	.	?	28µM*	.	i
Fc1ccccc1-c1n[nH]c(=S)n1N=Cc1ccc(-c2ccccc2)cc1	.	.	i	.	.	.
Cc1ccccc1NC(=O)Cn1cc(S(=O)(=O)c2ccccc2)c(=O)c2ccccc21	.	.	i	13%	0%	i
O=C(CN1C(=O)C2(SCC(=O)N2c2ccc(F)c(F)c2)c2ccccc21)Nc1ccccc1F (configuration not stated)	-2%	.	i	?	0%	i
Cc1cc2oc(C(=O)N(Cc3ccccc3F)C3CCS(=O)(=O)C3)c(C)c2cc1Cl (configuration not stated)	.	.	i	26%	0%	i
Cc1cc(SCC(=O)N/N=C/c2ccc(O)c(O)c2O)c(C)cc1Br	16µM*	4%	.	5%	-29%	i
Clc1ccc(CSc2nccn2Cc2ccccc2)cc1	3%	-12%	i	16µM*	2%	i
